According to PubChem BioAssay AID1035470 (Broad Institute, 2014):
The campaign covered roughly 1,800 compounds. Fewer than 10 were called active. About 16% were inconclusive and are not listed. Not all results are given here. Potency and affinity values are given separately. Unmarked numbers belong to inactive results.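 The calls were made as follows: active = compound lowering the normal-ribosome reporter at least twice as much as the humanized-ribosome reporter, growth loss under a set limit; inconclusive = no clear call, values can overlap the other calls; inactive = the rest.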

Assay: growth inhibition of wild-type GFP E. coli versus G2058-humanized strain, dose response, G2058 mutant RFP vs wild-type GFP, cherry-pick, two tests (AID 1035470)
Conditions: E. coli WT-GFP vs G2058-humanized RFP, fluorescence, 24 h; series mostly up to 50 µM; activity change, negative = inhibition: at the top concentration

Row | Structure (SMILES) | activity change, negative = inhibition
1 | COc1cccc(NC2=Nc3cccc4cccc2c34)c1 | -20.4
2 | COCc1nnc(NC(=O)c2ccc(S(=O)(=O)N3CCCC3)cc2)o1 | -10.3
3 | O=C(COc1cccc2c1CCN(Cc1ccc(Br)cc1)C2=O)N1CCOCC1 | -5.18
4 | Cc1cccc(OCc2nc(C#N)c(N3CCCC3)o2)c1 | 5.24
5 | Cc1onc(-c2c(Cl)cccc2Cl)c1C(=O)Nc1ccc(Cl)cn1 | -0.987
6 | NS(=O)(=O)c1ccc(NC(=O)CCC(=O)O)cc1 | 23.6
7 | Cc1ccc(NC(=O)C[n+]2cc(-c3ccccc3)n3c2CCC3)cc1 | 12.5
8 | Cc1ccc(S(=O)(=O)Nc2ccc3c(c2)C(=O)N([C@@H](C)CO)C[C@@H](C)[C@H](CN(C)C(=O)c2ccccc2)OCCCC[C@@H](C)O3)cc1 | 0.461
9 | COc1ccc(NC(=O)Nc2cccc3c2O[C@@H](CN(C)S(=O)(=O)c2ccc(Cl)cc2)[C@H](C)CN([C@@H](C)CO)C3=O)cc1 | 2.46 [at 26 µM]
10 | O=C1c2ccccc2C(=O)N1CCc1c[nH]c2ccccc12 | -10.9
11 | CC(=O)Cc1cc(O)c2ccccc2c1OC(=O)c1ccc(Br)cc1 | -5.75
12 | COc1ccc(CC(=O)NC(C)c2ccc3ccccc3c2)cc1 (stereo unspecified) | -2.81
13 | Fc1ccc(Br)cc1SCCc1ccncc1 | -17.4
14 | C[C@@H]1CCCCO[C@@H](CN(C)C)[C@H](C)CN([C@@H](C)CO)C(=O)c2cc(NC(=O)Nc3cccc4ccccc34)ccc2O1 | 17.4
15 | Cc1onc(-c2ccccc2)c1C(=O)Oc1ccccc1 | -2.9
16 | COC(=O)c1ccc2nc(-c3ccc(OC)c(OC)c3)c(Cc3ccc(C)cc3)n2c1 | -12
17 | COc1ccc(C(=O)NCCC2=CCCCC2)cc1[N+](=O)[O-] | -2.38
18 | C[C@H]1CN([C@@H](C)CO)C(=O)CCCn2nncc2CO[C@@H]1CN(C)Cc1ccccc1C(F)(F)F | -15.1
19 | COc1ccc(N2C(=O)C3C(c4ccc(C(=O)O)cc4)NC(Cc4ccccc4)(C(=O)O)C3C2=O)c([N+](=O)[O-])c1 (stereo unspecified) | 5.02
20 | Cc1ccc2nc(-c3ccc(Cl)cc3)c(Cc3ccccc3C(F)(F)F)n2c1 | 11.2
21 | COc1ccc2cc(CO)c3cc(OC)c(OC)cc3c2c1 | -16.3

Row | Structure (SMILES) | activity change, negative = inhibition
22 | CC(C)(C)NC(=O)C(c1ccncc1)N(Cc1ccc(F)cc1)C(=O)c1ccc(-c2ccccc2)[nH]1 (stereo unspecified) | -0.988
23 | Cc1noc(C)c1NC(=O)N(C)C[C@H]1OCCCC[C@@H](C)Oc2ccc(NC(=O)Nc3cccc4ccccc34)cc2C(=O)N([C@@H](C)CO)C[C@H]1C | 2.78
24 | Cn1c(CCN2CCOCC2)nc2cc(NC(=O)c3cccs3)ccc21 | 24.4
25 | COc1ccccc1C(C(C(=O)c1ccccc1)N1CCOCC1)N1CCOCC1 (stereo unspecified) | -8.67
26 | Cc1cccc(-c2ccc([C@H]3[C@@H](CO)N4CCCCN(S(=O)(=O)c5ccccc5C)C[C@H]34)cc2)c1 | -14.4
27 | CCc1cc(CN2CCOCC2)c(NC(=O)c2ccccc2)s1 | -6.48
28 | COc1ccccc1CC(=O)NCCc1c[nH]c2ccccc12 | 3.23
29 | Cn1c(=O)n(C)c2cc([N+](=O)[O-])c(N3CCN(C(=O)c4cccc(F)c4)CC3)cc21 | -10.1
30 | O=C(CSCc1ccc(Br)cc1)NCc1ccccn1 | -9.31
31 | Cc1ccc(CCN2C(=O)c3ccccc3C2C(=O)NCc2cccnc2)cc1 (stereo unspecified) | -2.74
32 | CS(=O)(=O)c1ccc(Cl)c(NC(=O)COC(=O)c2c(Cl)cccc2Cl)c1 | -18.7
33 | COCC#Cc1ccc2c(c1)O[C@H](CN(C)C(=O)c1ccccc1)[C@@H](C)CN([C@H](C)CO)S2(=O)=O | -19
34 | Cc1noc(C)c1NC(=O)Nc1ccc2c(c1)C(=O)N([C@H](C)CO)C[C@H](C)[C@H](CN(C)C(=O)Nc1ccc3c(c1)OCO3)OCCCC[C@H](C)O2 | 15
35 | CC1(C)CC(=O)c2cnc(N3CCc4ccccc43)nc2C1 | 6.66
36 | S=c1nc(-c2cc(Cl)cc(Cl)c2)[nH][nH]1 | -16.2
37 | O=[N+]([O-])c1ccc(NCCNCCOc2nonc2-c2ccccc2)c([N+](=O)[O-])c1 | -27.2
38 | Cc1nn2c(NCc3ccccn3)cc(C(C)C)nc2c1-c1ccccc1 | -11.1
39 | O=S(=O)(NOCc1ccc(Cl)cc1)c1ccc(Cl)cc1 | -15
40 | O=C(Nc1ccc2c(c1)OCCO2)C1C(c2ccccc2)=Nc2ccccc2N1C(=O)c1cccnc1 (stereo unspecified) | 0.765
41 | O=C(COc1ccccc1Cl)Nc1nc(-c2ccncc2)cs1 | -15.4
42 | CCOc1ccccc1N1CC(C(=O)Nc2cccc(S(=O)(=O)N3CCCCC3)c2)CC1=O (stereo unspecified) | -18

Row | Structure (SMILES) | activity change, negative = inhibition
43 | COc1ccc(-c2csc3ncn(-c4ccc(C)cc4)c(=O)c23)cc1OC | -22.9
44 | O=C(NCc1nnnn1-c1ccc(Cl)cc1)c1ccc([N+](=O)[O-])o1 | -6.35
45 | O=[N+]([O-])c1cccc(COc2ccc(CN3CCOCC3)cc2)c1 | -1.83
46 | C[C@@H]1CN([C@@H](C)CO)C(=O)c2cc(NC(=O)C3CC3)ccc2O[C@H]1CN(C)C(=O)Nc1ccc(C(F)(F)F)cc1 | -10.7
47 | CCN(CC(=O)Nc1cccc(S(=O)(=O)N2CCCC2)c1)CC(=O)Nc1ccccc1OC | -14.9
48 | COC(=O)c1ccc2nc(-c3ccco3)c(Cc3ccc(C)cc3)n2c1 | -19.6
49 | COc1ccc(CC(=O)Nc2cc(S(=O)(=O)Nc3ccc(OC)cc3)ccc2OC)cc1 | -11.4
50 | CC(C)CNc1nc(S(=O)(=O)c2ccccc2)c(Cl)s1 | -11.6
51 | O=C(CN1CCCCC1)n1c2ccccc2c2ccccc21 | 1.66
52 | O=C1c2ccccc2C(c2nnnn2Cc2ccccc2)N1Cc1cccc(F)c1 (stereo unspecified) | -9.45
53 | Cc1nn(CC(=O)c2ccc(Br)s2)c(C)c1[N+](=O)[O-] | -2.97
54 | Brc1ccc(-n2cnc(-c3ccccc3)c2)cc1 | 2.89
55 | NC(=O)c1cccnc1Oc1ccc(Cl)cc1Cl | -0.964
56 | CCc1ccc(NC(=O)CCc2c(C)nn(-c3ccc(N4CCCCC4)nn3)c2C)cc1 | -14.7
57 | COc1ccc2c(c1)-c1nc(N)sc1CC2 | -4.08
58 | CC(C)(C)N(Cc1ccccc1)C(=O)COC(=O)Cn1cnc2ccccc2c1=O | -17.1
59 | COc1ccc(OC)c(NC(=O)CN(C)CC(=O)Nc2ccccc2Br)c1 | -33
60 | O=C(c1ccccc1)C1CN(Cc2ccccc2)CCC1(O)c1ccccc1 (stereo unspecified) | -2.03
61 | CCC1(CC)NC(=O)N(CC(=O)N2N=C(c3ccc(Cl)cc3)CC2c2ccco2)C1=O (stereo unspecified) | -18.3
